# Shown are actives, neighbours in structure and some others; about 3.7% of the full set was active somewhere.
# V-ATPase pHluor: regulators of yeast V-ATPase proton pumping, primary screen, pHLuorin cytosolic pH fluorescence; response, % at 10 µM; actives 0.37% (n = 350,000); S. cerevisiae; AID 504577, 2011; in the data active = response mostly above about 7.3%, no sharp cut-off; inactive = mostly below about 5.4%; note: actives read high
# TIM10 inh: growth inhibitors of isogenic TIM10 control yeast, primary screen, counter-screen for tim10-1 yeast inhibitor project, luminescence, uHTS; AID 463195, 2010; S. cerevisiae TIM10 strain growth, BacTiter-Glo luminescence, 24 h; inhibition, % at 10 µM; actives 1.4% (n = 330,000);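 active = inhibition of 40% or more at the single tested concentration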;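 note: wild-type TIM10 isogenic control strain grown at permissive 25 °C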
# PfHsp90 yeast 2: growth inhibition of PfHsp90-expressing yeast, primary screen, antimalarial PfHsp90 inhibitor project, S. cerevisiae, BacTiter-Glo luminescence, single point, set 2; actives 0.32% (n = 310,000); BacTiter-Glo ATP, 48 h; yeast lacking PDR1 and PDR3 efflux regulators; inhibition, % at 9.4 µM; AID 504621, 2011;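 active = every replicate shows inhibition above about 80%, whatever the replicate mean, limit read from the data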;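 note: 0% = DMSO neutral controls and 100% = 20 µM radicicol positive controls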
# tim23-1 inh: growth inhibitors of tim23-1 mutant yeast, primary screen, luminescence, uHTS; S. cerevisiae tim23-1 growth, BacTiter-Glo luminescence, 24 h; inhibition, % at 20 µM; actives 1.3% (n = 330,000);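 active = growth inhibition of the mutant yeast at or above 50%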;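 note: temperature-sensitive mutant grown at 25 °C; plate controls were DMSO-treated mutant yeast for no effect and medium wells lacking yeast for full effect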
# tim10-1 inh: growth inhibitors of tim10-1 mutant yeast, primary screen, luminescence, uHTS; S. cerevisiae tim10-1 ts strain growth, BacTiter-Glo, 24 h; inhibition, % at 20 µM; actives 2.2% (n = 330,000); AID 463190, 2010;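 active = inhibition of at least 40%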;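 note: mutant grown at 25 °C; 0% = DMSO wells with yeast and 100% = wells holding no yeast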
# tim10-1 conf: growth inhibitors of tim10-1 mutant yeast, confirmation, single concentration, luminescence, S. cerevisiae; shares compounds with tim10-1 inh; S. cerevisiae tim10-1 ts strain growth, BacTiter-Glo, 24 h; inhibition, % at 20 µM; actives 56% (n = 7,400);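 active = inhibition of yeast growth at or above a set limit in either of two repeat tests at 20 µM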;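 note: tim10-1 mutant grown at permissive 25 °C to find synthetic lethal compounds; 0% = DMSO yeast wells and 100% = medium wells without yeast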
# Starred values were filed as active, the others as inactive; / = no result shown.
SMILES,V-ATPase pHluor,TIM10 inh,PfHsp90 yeast 2,tim23-1 inh,tim10-1 inh,tim10-1 conf
CC(C)(C)C(O)C(Oc1ccc(Cl)cc1)n1cncn1 (centres undefined),-8,-85,102*,-201,-68,/
COC(=O)Nc1ccc(N=C(N)N[N+](=O)[O-])cc1,5,21,-56,18,22,/
CCOc1ccc(C(C)=O)cc1Cn1ccsc1=N,-3,/,31,/,/,/
O=[N+]([O-])/C=C/c1c(Cl)cccc1Cl,1,/,145*,/,/,/
CC(=O)OC1(C)CC(C)C(=O)C(C(O)CC2CC(=O)NC(=O)C2)C1 (centres undefined),0,/,105*,/,/,/
C=C(C=O)CC1CC(O)[C@]2(C)OC3CC4OC5C[C@]6(C)O[C@]7(C)CCC8OC9C[C@]%10(C)OC%11C(C)=CC(=O)OC%11CC%10OC9C[C@@H](C)C8OC7CC6O[C@]5(C)CC5OC5C4OC3CC2O1 (some centres undefined),1,-14,-3,-7,59*,29*
C=C(C)CSc1nnc([C@@H](N)Cc2c[nH]c3ccccc23)o1,6,26,20,33,42*,56*
O=c1c2ccccc2nc(-c2ccc(-c3ccccc3)cc2)n1-c1ccncc1,-1,-69,107*,-66,-17,/
N[C@@H](Cc1c[nH]c2ccccc12)c1nnc(SCc2ccccc2)o1,4,33,5,38,43*,47*
CC(=O)OC1C(=O)OCC23CCC4(C)OC4C2OC2CC(OC(=O)C=CC=CC(=O)OCCC1C)C3(C)C21CO1 (centres undefined),7,/,131*,/,/,/
O=C1NC(=O)N(CCC2=CCCCC2)C(=O)/C1=C\c1cccs1,0,6,16,23,18,/
COc1ccc(-c2nn(CCC#N)cc2C(=O)Nc2ccccc2Br)cc1[N+](=O)[O-],-4,-7,19,17,11,/
Cc1cccnc1-n1c(CN2C(=O)c3ccccc3C2=O)nc2ccccc2c1=O,-2,20,7,32,51*,30*
Cc1cc2c(cc1C)NP(=S)(c1ccccc1)N2,2,/,-1,/,/,/
Cn1cc(C(=O)NP(=O)(N2CCOCC2)N2CCOCC2)c2ccccc21,3,8,-2,6,6,/
CCCCCCC(Cl)(Cn1ccnc1)c1ccccc1 (centres undefined),-4,-123,101*,-217,-39,/
CCOC(=O)c1c(-n2c(C)cc(C=C3C(=O)NC(=S)NC3=O)c2C)sc2c1CCCC2,-1,29,109*,44,30,/
Cn1c(O)c(C(=NCCN2CCCCC2)c2ccccc2Cl)c(=O)n(C)c1=O,-2,-16,/,-8,15,/
CN1C(=O)c2ccccc2Sc2ccc(C(=O)N3CCC4(CC3)OCCO4)cc21,-2,28,/,29,2,/
CCCCn1c(O)c(C(CC)=Nc2ccc(OCC)cc2)c(=O)[nH]c1=O,-8,37,9,18,27,/
CC(=NNC(=S)N1CC2CCC(CC2)C1)c1nccs1,-6,/,121*,/,/,/
CC(C)=CCSc1nnc([C@@H](N)Cc2c[nH]c3ccccc23)o1,0,9,-9,33,45*,32*
COC1C(C)OC(OC2CC(C)(O)Cc3cc4c(c(O)c32)C(=O)c2c(O)cc3c(c2C4=O)OC2OC3(C)C(O)C(N(C)C)C2O)C(OC)C1(C)OC (centres undefined),-1,/,-38,/,/,/
CC(=NCc1ccc2c(c1)OCO2)c1c(O)n(-c2ccccc2)c(=O)[nH]c1=O,0,18,4,9,12,/
O=[N+]([O-])c1cccc(O)c1,-1,6,12,-14,-4,/
COc1cccc(CC(=O)N2CCN(Cc3cccc(Cl)c3)CC2)c1,-1,18,11,35,29,/
CN(C)C(=O)Oc1ccc2c(=O)c(Oc3ccccc3Br)coc2c1,4,15,19,29,46*,13
